Experiments:
[1] = molecular target: T1, Tyrosine-protein kinase receptor TYRO3 (Homo sapiens) (UniProt Q06418); details: at 1 µM
T1 sequence (whole entry): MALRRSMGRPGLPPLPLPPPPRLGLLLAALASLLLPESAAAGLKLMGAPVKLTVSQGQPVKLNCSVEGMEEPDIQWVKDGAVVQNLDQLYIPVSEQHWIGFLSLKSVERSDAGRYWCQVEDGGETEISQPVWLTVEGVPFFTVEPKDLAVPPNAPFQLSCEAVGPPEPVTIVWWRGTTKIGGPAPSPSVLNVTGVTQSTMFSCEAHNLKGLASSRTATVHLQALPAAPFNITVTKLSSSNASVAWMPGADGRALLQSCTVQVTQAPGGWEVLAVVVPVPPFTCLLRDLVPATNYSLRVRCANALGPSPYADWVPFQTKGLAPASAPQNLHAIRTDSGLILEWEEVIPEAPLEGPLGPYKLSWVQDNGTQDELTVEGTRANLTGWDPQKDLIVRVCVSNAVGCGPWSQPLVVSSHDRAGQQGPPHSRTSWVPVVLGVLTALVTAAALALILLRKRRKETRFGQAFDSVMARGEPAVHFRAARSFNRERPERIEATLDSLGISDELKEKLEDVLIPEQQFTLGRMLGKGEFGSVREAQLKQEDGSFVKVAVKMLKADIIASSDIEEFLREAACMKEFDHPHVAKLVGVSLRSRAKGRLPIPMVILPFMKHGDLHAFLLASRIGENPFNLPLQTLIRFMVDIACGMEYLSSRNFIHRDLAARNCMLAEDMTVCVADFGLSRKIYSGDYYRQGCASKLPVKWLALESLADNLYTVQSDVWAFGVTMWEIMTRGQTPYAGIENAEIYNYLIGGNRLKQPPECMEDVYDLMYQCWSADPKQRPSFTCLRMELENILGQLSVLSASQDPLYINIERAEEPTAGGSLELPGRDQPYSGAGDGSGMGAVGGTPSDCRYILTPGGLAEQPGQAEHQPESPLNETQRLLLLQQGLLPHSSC

[2] = molecular target: Tyrosine-protein kinase Yes (Homo sapiens) (UniProt P07947); details: at 0.1 µM
[3] = molecular target: Tyrosine-protein kinase Yes (Homo sapiens) (UniProt P07947); details: at 1 µM
[4] = molecular target: T2, Tyrosine-protein kinase ZAP-70 (Homo sapiens) (UniProt P43403); details: at 0.1 µM
T2 sequence (whole entry): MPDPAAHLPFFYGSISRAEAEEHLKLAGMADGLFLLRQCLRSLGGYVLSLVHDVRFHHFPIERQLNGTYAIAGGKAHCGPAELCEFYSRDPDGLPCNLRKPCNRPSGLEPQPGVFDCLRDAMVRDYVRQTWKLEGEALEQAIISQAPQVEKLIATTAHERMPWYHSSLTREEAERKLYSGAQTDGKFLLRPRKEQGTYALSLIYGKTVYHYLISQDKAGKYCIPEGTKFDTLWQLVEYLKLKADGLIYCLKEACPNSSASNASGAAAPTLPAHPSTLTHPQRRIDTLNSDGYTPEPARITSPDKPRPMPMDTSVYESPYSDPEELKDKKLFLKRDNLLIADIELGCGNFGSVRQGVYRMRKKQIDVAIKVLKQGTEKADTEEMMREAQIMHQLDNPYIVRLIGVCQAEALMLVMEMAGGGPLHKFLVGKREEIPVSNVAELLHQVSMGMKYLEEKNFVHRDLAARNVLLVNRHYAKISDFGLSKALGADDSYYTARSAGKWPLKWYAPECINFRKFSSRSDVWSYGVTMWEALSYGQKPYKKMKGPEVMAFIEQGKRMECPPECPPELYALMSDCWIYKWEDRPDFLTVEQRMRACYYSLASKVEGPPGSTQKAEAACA

[5] = molecular target: T2, Tyrosine-protein kinase ZAP-70 (Homo sapiens); details: at 1 µM
[6] = molecular target: Serine/threonine-protein kinase B-raf (Homo sapiens) (UniProt P15056); details: at 0.1 µM
[7] = molecular target: Serine/threonine-protein kinase B-raf (Homo sapiens) (UniProt P15056); details: at 1 µM
[8] = system: Serine/threonine-protein kinase B-raf (Homo sapiens), P15056 [V600E]; details: at 0.1 µM
[9] = system: Serine/threonine-protein kinase B-raf (Homo sapiens), P15056 [V600E]; details: at 1 µM
[10] = molecular target: RAF proto-oncogene serine/threonine-protein kinase (Homo sapiens) (UniProt P04049); details: at 0.1 µM
[11] = molecular target: RAF proto-oncogene serine/threonine-protein kinase (Homo sapiens) (UniProt P04049); details: at 1 µM
[12] = molecular target: T3, Interleukin-1 receptor-associated kinase 4 (Homo sapiens) (UniProt Q9NWZ3); details: at 0.1 µM
T3 sequence (whole entry): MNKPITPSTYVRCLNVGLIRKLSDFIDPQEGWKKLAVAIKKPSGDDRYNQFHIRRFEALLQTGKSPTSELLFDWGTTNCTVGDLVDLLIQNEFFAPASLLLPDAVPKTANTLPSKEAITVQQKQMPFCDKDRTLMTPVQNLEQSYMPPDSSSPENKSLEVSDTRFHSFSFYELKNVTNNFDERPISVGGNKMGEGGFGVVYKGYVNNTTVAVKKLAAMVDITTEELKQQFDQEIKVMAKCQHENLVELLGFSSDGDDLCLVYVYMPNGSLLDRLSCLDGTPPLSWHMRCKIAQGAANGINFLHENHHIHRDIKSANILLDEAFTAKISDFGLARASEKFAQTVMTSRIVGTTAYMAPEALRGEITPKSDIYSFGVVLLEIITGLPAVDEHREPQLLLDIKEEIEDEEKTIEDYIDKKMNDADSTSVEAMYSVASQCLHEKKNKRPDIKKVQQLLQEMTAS

[13] = molecular target: T3, Interleukin-1 receptor-associated kinase 4 (Homo sapiens); details: at 1 µM
[14] = molecular target: Leucine-rich repeat serine/threonine-protein kinase 2 (Homo sapiens) (UniProt Q5S007); details: at 0.1 µM
[15] = molecular target: Leucine-rich repeat serine/threonine-protein kinase 2 (Homo sapiens) (UniProt Q5S007); details: at 1 µM
[16] = system: Leucine-rich repeat serine/threonine-protein kinase 2 (Homo sapiens), Q5S007 [G2019S]; details: at 0.1 µM
[17] = system: Leucine-rich repeat serine/threonine-protein kinase 2 (Homo sapiens), Q5S007 [G2019S]; details: at 1 µM

Tyrosine-protein kinase Yes (Homo sapiens), sequence (P07947 2-543 limits assumed): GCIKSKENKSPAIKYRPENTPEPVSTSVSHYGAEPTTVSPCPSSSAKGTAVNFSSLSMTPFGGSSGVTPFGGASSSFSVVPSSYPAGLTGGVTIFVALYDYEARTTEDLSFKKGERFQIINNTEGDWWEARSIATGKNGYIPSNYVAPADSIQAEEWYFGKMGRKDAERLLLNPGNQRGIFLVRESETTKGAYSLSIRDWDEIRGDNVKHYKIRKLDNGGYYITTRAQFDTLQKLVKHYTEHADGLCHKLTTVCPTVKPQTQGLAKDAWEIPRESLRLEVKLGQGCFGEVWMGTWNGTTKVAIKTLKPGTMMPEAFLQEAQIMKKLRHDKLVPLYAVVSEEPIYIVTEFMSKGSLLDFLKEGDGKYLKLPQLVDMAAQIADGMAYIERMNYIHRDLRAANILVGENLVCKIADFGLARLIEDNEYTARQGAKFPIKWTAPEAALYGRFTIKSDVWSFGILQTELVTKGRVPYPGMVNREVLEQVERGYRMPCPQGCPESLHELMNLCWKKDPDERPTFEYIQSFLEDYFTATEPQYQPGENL
Serine/threonine-protein kinase B-raf (Homo sapiens), sequence (P15056 whole entry): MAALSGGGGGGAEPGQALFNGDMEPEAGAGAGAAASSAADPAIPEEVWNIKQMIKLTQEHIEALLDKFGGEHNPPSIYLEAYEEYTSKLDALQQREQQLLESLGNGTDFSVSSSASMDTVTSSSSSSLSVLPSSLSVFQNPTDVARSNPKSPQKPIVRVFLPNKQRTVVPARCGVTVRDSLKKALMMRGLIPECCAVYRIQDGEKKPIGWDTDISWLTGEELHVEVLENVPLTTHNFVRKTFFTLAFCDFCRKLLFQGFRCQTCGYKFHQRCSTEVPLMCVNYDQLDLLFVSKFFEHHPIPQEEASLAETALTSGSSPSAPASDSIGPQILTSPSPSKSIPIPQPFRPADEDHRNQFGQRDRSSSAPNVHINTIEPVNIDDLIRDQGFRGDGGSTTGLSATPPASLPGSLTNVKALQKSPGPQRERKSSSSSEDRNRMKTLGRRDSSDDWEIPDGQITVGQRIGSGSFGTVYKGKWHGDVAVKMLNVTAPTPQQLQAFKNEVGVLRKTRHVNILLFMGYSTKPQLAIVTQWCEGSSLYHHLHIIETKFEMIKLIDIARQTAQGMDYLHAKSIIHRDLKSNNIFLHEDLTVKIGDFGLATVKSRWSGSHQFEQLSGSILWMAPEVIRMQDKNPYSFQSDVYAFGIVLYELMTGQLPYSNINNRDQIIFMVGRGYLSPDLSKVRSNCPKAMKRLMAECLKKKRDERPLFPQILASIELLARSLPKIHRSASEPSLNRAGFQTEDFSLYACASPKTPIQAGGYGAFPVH
Leucine-rich repeat serine/threonine-protein kinase 2 (Homo sapiens), sequence (Q5S007 whole entry): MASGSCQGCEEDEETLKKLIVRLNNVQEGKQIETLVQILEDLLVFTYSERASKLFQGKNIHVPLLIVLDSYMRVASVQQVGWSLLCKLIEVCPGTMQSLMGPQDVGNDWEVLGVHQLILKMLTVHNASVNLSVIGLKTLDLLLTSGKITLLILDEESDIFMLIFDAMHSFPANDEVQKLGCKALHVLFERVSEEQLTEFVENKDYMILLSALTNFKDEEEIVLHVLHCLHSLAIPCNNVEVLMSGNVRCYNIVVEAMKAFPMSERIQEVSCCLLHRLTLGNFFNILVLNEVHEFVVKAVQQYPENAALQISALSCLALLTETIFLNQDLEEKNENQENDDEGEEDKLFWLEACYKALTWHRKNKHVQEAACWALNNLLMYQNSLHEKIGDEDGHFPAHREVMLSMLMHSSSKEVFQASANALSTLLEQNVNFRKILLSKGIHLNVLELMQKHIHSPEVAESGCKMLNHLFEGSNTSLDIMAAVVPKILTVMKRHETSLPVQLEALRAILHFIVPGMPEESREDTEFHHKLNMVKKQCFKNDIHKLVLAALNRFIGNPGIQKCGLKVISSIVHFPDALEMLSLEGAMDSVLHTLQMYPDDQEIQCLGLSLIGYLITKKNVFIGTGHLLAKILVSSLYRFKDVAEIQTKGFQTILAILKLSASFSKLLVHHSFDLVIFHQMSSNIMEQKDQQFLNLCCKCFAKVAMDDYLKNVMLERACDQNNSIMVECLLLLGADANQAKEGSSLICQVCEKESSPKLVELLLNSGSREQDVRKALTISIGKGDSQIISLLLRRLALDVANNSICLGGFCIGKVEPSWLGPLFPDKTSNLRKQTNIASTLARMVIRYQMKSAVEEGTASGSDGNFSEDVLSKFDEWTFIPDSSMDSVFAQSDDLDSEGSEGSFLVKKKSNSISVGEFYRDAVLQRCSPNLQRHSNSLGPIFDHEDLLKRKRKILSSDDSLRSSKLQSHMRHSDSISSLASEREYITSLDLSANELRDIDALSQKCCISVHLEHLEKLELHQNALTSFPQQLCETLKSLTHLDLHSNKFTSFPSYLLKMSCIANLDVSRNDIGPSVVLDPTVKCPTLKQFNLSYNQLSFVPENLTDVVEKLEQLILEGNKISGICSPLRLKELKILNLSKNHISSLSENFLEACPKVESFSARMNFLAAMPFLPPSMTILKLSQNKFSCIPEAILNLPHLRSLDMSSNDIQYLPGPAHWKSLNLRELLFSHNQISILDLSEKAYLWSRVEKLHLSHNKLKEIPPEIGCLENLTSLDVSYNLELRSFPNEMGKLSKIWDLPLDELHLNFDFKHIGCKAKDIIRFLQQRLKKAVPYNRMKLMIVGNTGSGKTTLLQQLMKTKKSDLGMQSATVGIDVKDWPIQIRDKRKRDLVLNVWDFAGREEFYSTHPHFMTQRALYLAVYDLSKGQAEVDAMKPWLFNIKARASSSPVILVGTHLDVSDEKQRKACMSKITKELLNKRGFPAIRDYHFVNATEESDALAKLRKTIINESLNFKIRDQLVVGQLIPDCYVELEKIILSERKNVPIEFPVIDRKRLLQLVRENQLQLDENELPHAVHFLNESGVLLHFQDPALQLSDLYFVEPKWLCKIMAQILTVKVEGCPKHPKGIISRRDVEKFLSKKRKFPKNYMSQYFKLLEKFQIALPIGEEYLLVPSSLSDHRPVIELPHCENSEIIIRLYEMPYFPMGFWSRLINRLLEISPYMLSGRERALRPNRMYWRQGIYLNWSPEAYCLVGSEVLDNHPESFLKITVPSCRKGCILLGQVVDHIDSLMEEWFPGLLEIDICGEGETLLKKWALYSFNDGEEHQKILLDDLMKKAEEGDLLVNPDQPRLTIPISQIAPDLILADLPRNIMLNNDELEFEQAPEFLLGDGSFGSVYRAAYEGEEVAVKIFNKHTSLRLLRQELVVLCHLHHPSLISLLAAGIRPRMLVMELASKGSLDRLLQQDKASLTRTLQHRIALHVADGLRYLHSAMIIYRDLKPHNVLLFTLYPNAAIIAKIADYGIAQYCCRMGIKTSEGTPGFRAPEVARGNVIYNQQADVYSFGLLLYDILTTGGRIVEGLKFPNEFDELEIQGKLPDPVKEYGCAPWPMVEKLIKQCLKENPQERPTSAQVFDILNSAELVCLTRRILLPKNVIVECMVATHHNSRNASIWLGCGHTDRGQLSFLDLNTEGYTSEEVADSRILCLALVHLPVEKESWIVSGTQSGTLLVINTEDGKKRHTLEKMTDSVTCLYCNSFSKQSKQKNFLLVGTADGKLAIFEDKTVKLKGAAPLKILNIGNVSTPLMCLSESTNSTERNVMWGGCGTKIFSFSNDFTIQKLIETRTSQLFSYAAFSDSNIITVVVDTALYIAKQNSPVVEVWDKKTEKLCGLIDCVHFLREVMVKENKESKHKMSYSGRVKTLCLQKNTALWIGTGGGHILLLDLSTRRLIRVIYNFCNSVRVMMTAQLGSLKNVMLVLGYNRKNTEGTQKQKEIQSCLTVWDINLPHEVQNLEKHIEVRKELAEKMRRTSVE
Serine/threonine-protein kinase B-raf (Homo sapiens), P15056 [V600E], sequence (P15056 whole entry V600E): as the sequence (P15056 whole entry) above, with V600E counted along it
Leucine-rich repeat serine/threonine-protein kinase 2 (Homo sapiens), Q5S007 [G2019S], sequence (Q5S007 whole entry G2019S): as the sequence (Q5S007 whole entry) above, with G2019S counted along it
RAF proto-oncogene serine/threonine-protein kinase (Homo sapiens), sequence (P04049 whole entry): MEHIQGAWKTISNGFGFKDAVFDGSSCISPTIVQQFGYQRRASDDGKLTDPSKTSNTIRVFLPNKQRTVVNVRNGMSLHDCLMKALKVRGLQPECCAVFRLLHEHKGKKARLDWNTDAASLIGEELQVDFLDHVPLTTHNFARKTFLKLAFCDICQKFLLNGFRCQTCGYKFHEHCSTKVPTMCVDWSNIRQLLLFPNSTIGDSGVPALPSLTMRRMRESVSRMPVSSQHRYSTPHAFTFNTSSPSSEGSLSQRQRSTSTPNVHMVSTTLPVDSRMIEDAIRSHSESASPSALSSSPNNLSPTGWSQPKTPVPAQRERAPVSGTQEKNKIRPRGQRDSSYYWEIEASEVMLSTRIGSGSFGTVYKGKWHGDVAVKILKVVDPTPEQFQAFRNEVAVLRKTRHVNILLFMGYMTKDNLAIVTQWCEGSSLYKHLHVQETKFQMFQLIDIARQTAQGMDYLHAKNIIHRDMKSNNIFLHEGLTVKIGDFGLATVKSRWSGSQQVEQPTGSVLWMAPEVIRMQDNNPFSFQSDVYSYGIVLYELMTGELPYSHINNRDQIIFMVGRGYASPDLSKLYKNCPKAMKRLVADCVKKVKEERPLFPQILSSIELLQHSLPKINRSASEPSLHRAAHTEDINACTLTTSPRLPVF

SMILES	inhibition [1]	inhibition [2]	inhibition [3]	inhibition [4]	inhibition [5]	inhibition [6]	inhibition [7]	inhibition [8]	inhibition [9]	inhibition [10]	inhibition [11]	inhibition [12]	inhibition [13]	inhibition [14]	inhibition [15]	inhibition [16]	inhibition [17]
COC(=O)c1ccc2c(c1)C(=Cc1cc(Br)c(O)c(Br)c1)C(=O)N2	12.4%	0.08%	12.2%	3.31%	5.41%	9.11%	19.7%	7.27%	18.2%	3.01%	42%	1.11%	2.79%	29.1%	88.5%	58.3%	91.7%
CN(C)C(=O)O[C@H]1CN[C@H](C#Cc2cc3ncnc(Nc4ccc(OCc5cccc(F)c5)c(Cl)c4)c3s2)C1	2.13%	1.37%	3.86%	0.97%	3.33%	3.09%	6.19%	3.55%	5.77%	3.11%	5.68%	-3.18%	1.16%	1.64%	2.05%	4.13%	6.83%
COc1ccc(-c2nn3ncccc3c2-c2ccnc(Nc3cccc(C(F)(F)F)c3)n2)cc1	4.06%	26.3%	79.8%	-0.73%	1.1%	4.3%	6.08%	4.63%	4.39%	-2.4%	-0.7%	2.1%	1.92%	2.5%	2.68%	2.73%	-0.13%
Cc1ccc(C(=O)NC2CC2)cc1-c1ccc2[nH]ncc2c1	-0.85%	-1.92%	-0.56%	-3.94%	-1.58%	-6.03%	-6.48%	-3.87%	-3.07%	-2.17%	-2.56%	-1.84%	-0.57%	-0.67%	2.87%	1.11%	4.33%
CCn1c(-c2nonc2N)nc2ccc(F)cc21	5.61%	4.26%	8.39%	3.33%	2.76%	8.45%	7.77%	9.84%	7.05%	-0.53%	0.22%	1.39%	2.93%	4.04%	8.92%	4.92%	4.42%
FC(F)(F)c1ccc(-c2nn3ncccc3c2-c2ccnc(Nc3ccc4c(c3)OCCO4)n2)cc1	5.58%	30%	83.3%	5.79%	5.21%	-1.63%	-1.17%	-1.85%	-1.18%	-0.32%	-0.8%	5.37%	1.44%	4.63%	8.46%	6.21%	10.1%
NS(=O)(=O)c1ccc(-c2cc3ccncc3cc2OCc2ccccc2)cc1	4.23%	3.11%	3.16%	0.37%	-0.77%	4.65%	6.35%	5.61%	4.49%	2.9%	1.99%	-1.18%	1.31%	2.38%	7.53%	1.82%	8.17%
CC(C)c1ccc2c(c1)NC(=O)/C2=N/Nc1ccc(S(N)(=O)=O)cc1	2.75%	2.45%	9.19%	-0.31%	1.5%	-0.82%	-1.25%	0.24%	-0.56%	-2.32%	-0.41%	0.36%	0.49%	-0.37%	9.75%	2.27%	11.5%
Nc1nccc(C#Cc2cncnc2Nc2ccc(OCc3cccc(F)c3)c(Cl)c2)n1	3.66%	-0.62%	5.85%	1.97%	3.29%	3.49%	6.72%	3.75%	5.29%	-0.89%	-0.28%	0.44%	2.48%	7.72%	11.1%	8.54%	14%
C[C@@H](Oc1cc(-n2cnc3ccc(OCC4CCN(C)CC4)cc32)sc1C(N)=O)c1ccccc1C(F)(F)F	6.92%	4.36%	13.2%	-2.7%	-1.19%	-0.94%	-2.8%	-0.73%	0.84%	12.6%	1.99%	0.42%	9.77%	6.53%	26.4%	7.39%	31%
Cc1ccc(O)cc1Nc1ccnc2ccc(S(C)(=O)=O)cc12	19.1%	89.3%	99%	2.4%	1.31%	15.3%	32.5%	13.8%	26%	-4.03%	9.12%	4.59%	3.6%	4.8%	18.7%	12.5%	48%
NS(=O)(=O)c1cccc(-c2cc3ccncc3cc2OCc2ccccc2)c1	3.23%	0.88%	2.73%	2.48%	4.15%	6.76%	6.57%	5.8%	5.78%	2.97%	0.71%	1.17%	2.26%	4.42%	8.85%	4.16%	8.74%
N#Cc1c(NC(=O)c2ccccc2F)sc2c1CCCC2	-1.16%	2.43%	-1.67%	-3.51%	0.2%	-1.34%	-1.56%	-0.04%	1.18%	-2.08%	-0.64%	-1.41%	-0.41%	1.84%	1.84%	2.14%	3.2%
CC(C)c1ccc(Nc2nccc(-c3cnn4ncccc34)n2)cc1	4.27%	3.25%	6.98%	1.01%	6.84%	4.59%	13.7%	5.11%	11.6%	0.59%	2.26%	-2.06%	1.84%	9.89%	17.9%	11.6%	44.5%
